According to PubChem BioAssay (NCI):
This is part of a sample that, as a whole, favours compounds with a hit. Of some 83,000 tested, about 20% had one in any assay.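 The endpoint reported here, percent growth, reads 100 for growth as untreated, 0 for no net growth and -100 for all cells dead.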 Calls of active or inactive are those of the source. How the source made its calls: active means growth percent below 10; inactive means the rest.

Columns and labels:
Assay in all cases: NCI-60 one-dose screen, 48 h (100 = growth as untreated, 0 = no growth, -100 = all killed)
Conditions in all cases: 10 µM unless noted
HCT-15 colon = tested on: HCT-15 colon
HT29 colon = tested on: HT29 colon
SNB-75 CNS = tested on: SNB-75 CNS
SNB-19 CNS = tested on: SNB-19 CNS
U251 CNS = tested on: U251 CNS
PC-3 prostate = tested on: PC-3 prostate
SK-MEL-5 melanoma = tested on: SK-MEL-5 melanoma
UACC-62 melanoma = tested on: UACC-62 melanoma
LOX IMVI melanoma = tested on: LOX IMVI melanoma
SK-MEL-28 melanoma = tested on: SK-MEL-28 melanoma
SK-MEL-2 melanoma = tested on: SK-MEL-2 melanoma
EKVX NSCLC = tested on: EKVX NSCLC
SN12C renal = tested on: SN12C renal
UO-31 renal = tested on: UO-31 renal
TK-10 renal = tested on: TK-10 renal
ACHN renal = tested on: ACHN renal
CAKI-1 renal = tested on: CAKI-1 renal
A498 renal = tested on: A498 renal
CCRF-CEM leukemia = tested on: CCRF-CEM leukemia
MOLT-4 leukemia = tested on: MOLT-4 leukemia

Measured: growth

CSc1ccc2c3c(n(C[C@H](O)CO)c(=O)c2c1)-c1ccccc1C3=O
inactive: HCT-15 colon 18.6% | HT29 colon 16.5% | SNB-75 CNS 61.2% | SNB-19 CNS 32.6% | U251 CNS 14.2% | PC-3 prostate 44.5% | SK-MEL-5 melanoma 44.3% | UACC-62 melanoma 37.5% | SK-MEL-28 melanoma 72.3% | SK-MEL-2 melanoma 104% | EKVX NSCLC 77.1% | SN12C renal 23.1% | UO-31 renal 19.9% | TK-10 renal 70.7% | CAKI-1 renal 27.9% | A498 renal 52.3%
active: LOX IMVI melanoma -3.11% | ACHN renal -41% | CCRF-CEM leukemia -4.25% | MOLT-4 leukemia -17.8%

CN(C)c1ccc(CNCCO)cc1
inactive: HCT-15 colon 106% | HT29 colon 69.1% | SNB-75 CNS 101% | SNB-19 CNS 98.5% | U251 CNS 89.4% | PC-3 prostate 68.5% | SK-MEL-5 melanoma 99.9% | UACC-62 melanoma 90.2% | LOX IMVI melanoma 102% | SK-MEL-28 melanoma 81.7% | SK-MEL-2 melanoma 65.8% | EKVX NSCLC 103% | SN12C renal 99.9% | UO-31 renal 91.5% | TK-10 renal 82.9% | ACHN renal 102% | CAKI-1 renal 101% | A498 renal 111% | CCRF-CEM leukemia 88.4% | MOLT-4 leukemia 99%

CCOc1ccc(NC(=O)Nc2ccc(OCC)cc2)cc1
inactive: HCT-15 colon 106% | HT29 colon 107% | SNB-75 CNS 106% | SNB-19 CNS 107% | U251 CNS 99.8% | PC-3 prostate 100% | SK-MEL-5 melanoma 104% | UACC-62 melanoma 105% | LOX IMVI melanoma 98.3% | SK-MEL-28 melanoma 101% | SK-MEL-2 melanoma 121% | EKVX NSCLC 108% | SN12C renal 104% | UO-31 renal 95.2% | TK-10 renal 107% | ACHN renal 116% | CAKI-1 renal 103% | A498 renal 104% | CCRF-CEM leukemia 107% | MOLT-4 leukemia 99.3%

Cc1ccc(O)c(NC(=O)c2cccc(Nc3ccnc(C(F)(F)F)c3)c2)c1
active: CCRF-CEM leukemia -1.16% | MOLT-4 leukemia -4.89%
inactive: HCT-15 colon 80% | HT29 colon 101% | SNB-75 CNS 85% | SNB-19 CNS 90.5% | U251 CNS 83.6% | PC-3 prostate 68% | SK-MEL-5 melanoma 20.7% | UACC-62 melanoma 30.8% | LOX IMVI melanoma 66.9% | SK-MEL-28 melanoma 100% | SK-MEL-2 melanoma 82.7% | EKVX NSCLC 41.7% | SN12C renal 39.9% | UO-31 renal 29.3% | TK-10 renal 92.2% | ACHN renal 57.8% | CAKI-1 renal 41.6% | A498 renal 96.1%

CCOC(=O)C/C(=N\Nc1cc(=O)[nH]c2ccc(C)cc12)C(=O)OCC
inactive: HCT-15 colon 103% | HT29 colon 112% | SNB-75 CNS 94.7% | SNB-19 CNS 97.8% | U251 CNS 103% | PC-3 prostate 91.4% | SK-MEL-5 melanoma 96.8% | UACC-62 melanoma 91.1% | LOX IMVI melanoma 102% | SK-MEL-28 melanoma 99.3% | SK-MEL-2 melanoma 108% | EKVX NSCLC 109% | SN12C renal 101% | UO-31 renal 86.7% | TK-10 renal 101% | ACHN renal 99% | CAKI-1 renal 94.6% | A498 renal 112% | MOLT-4 leukemia 18.3%
active: CCRF-CEM leukemia -57.2%

Cc1ccc(S(=O)(=O)OC[C@]23CCC(C)(C)C[C@H]2C2=CC[C@@H]4[C@@]5(C)CCCNC(C)(C)[C@@H]5CC[C@@]4(C)[C@]2(C)CC3)cc1
active: HCT-15 colon -50.9% | HT29 colon -59.3% | U251 CNS -81.1% | LOX IMVI melanoma -87.7%
inactive: SNB-75 CNS 86.4% | SNB-19 CNS 85.7% | PC-3 prostate 53.9% | SK-MEL-5 melanoma 91.5% | UACC-62 melanoma 89.7% | SK-MEL-28 melanoma 99.8% | SK-MEL-2 melanoma 102% | EKVX NSCLC 83% | SN12C renal 46.4% | UO-31 renal 60.2% | TK-10 renal 73% | ACHN renal 48.6% | CAKI-1 renal 41.9% | A498 renal 95.4% | CCRF-CEM leukemia 34.5% | MOLT-4 leukemia 12.9%

C=C(C)[C@@H]1CC[C@]2(C(=O)Nc3ccccn3)CC[C@]3(C)[C@H](CC[C@@H]4[C@@]5(C)CCCNC(C)(C)[C@@H]5CC[C@]43C)[C@@H]12
active: HT29 colon 4.13% | SK-MEL-5 melanoma -96.5% | CCRF-CEM leukemia 9.61% | MOLT-4 leukemia -0.121%
inactive: HCT-15 colon 13.1% | SNB-75 CNS 33.4% | SNB-19 CNS 25% | U251 CNS 10.4% | PC-3 prostate 17.3% | UACC-62 melanoma 36.1% | LOX IMVI melanoma 10.9% | SK-MEL-28 melanoma 31.9% | SK-MEL-2 melanoma 41.2% | EKVX NSCLC 25.3% | SN12C renal 20.8% | UO-31 renal 55.9% | TK-10 renal 28.4% | ACHN renal 33.4% | CAKI-1 renal 34.8% | A498 renal 18.9%

CC(C)=CC(=O)N[C@H]1CC[C@]2(C)C3CC[C@]4(C)C(C(C)N(C)C)=CCC4C3CCC2[C@H]1O (stereo not given in full)
inactive: SNB-75 CNS 65% | SNB-19 CNS 100% | U251 CNS 51.5% | PC-3 prostate 37.7% | SK-MEL-2 melanoma 106% | EKVX NSCLC 57.7% | SN12C renal 70.1% | TK-10 renal 85.7% | ACHN renal 58.6% | CAKI-1 renal 79.4% | A498 renal 66.1% | CCRF-CEM leukemia 13.4% | MOLT-4 leukemia 48.1%
active: HCT-15 colon -36.5% | HT29 colon 2.01% | SK-MEL-5 melanoma -76.1% | UACC-62 melanoma -25.1% | LOX IMVI melanoma -59.1% | SK-MEL-28 melanoma -72.5% | UO-31 renal -48%

CCOC(=O)CC[C@H](NC(=O)c1ccc(N(C)Cc2cnc3nc(N)nc(N)c3n2)c2ccccc12)C(=O)OCC
inactive: HCT-15 colon 30% | HT29 colon 12.5% | SNB-75 CNS 76% | SNB-19 CNS 33.7% | U251 CNS 33% | PC-3 prostate 24.3% | SK-MEL-5 melanoma 23.4% | UACC-62 melanoma 18.5% | LOX IMVI melanoma 17.6% | SK-MEL-28 melanoma 47.8% | SK-MEL-2 melanoma 51.9% | EKVX NSCLC 75.2% | SN12C renal 35.6% | UO-31 renal 20.9% | TK-10 renal 43.8% | ACHN renal 25% | CAKI-1 renal 24.1% | A498 renal 35.1% | CCRF-CEM leukemia 10.5% | MOLT-4 leukemia 24.8%

OC1(c2ccccc2)c2ccccc2N(c2ccccc2)c2ccc(Cl)cc21 (stereo not given)
active: HCT-15 colon -44.2% | HT29 colon -77.5% | SNB-75 CNS -57.6% | SNB-19 CNS -91.6% | U251 CNS -87.9% | PC-3 prostate -75.1% | SK-MEL-5 melanoma -97.6% | UACC-62 melanoma -92% | LOX IMVI melanoma -93.6% | SK-MEL-28 melanoma -97.1% | SK-MEL-2 melanoma -72.1% | EKVX NSCLC -81.8% | SN12C renal -81.6% | UO-31 renal -95% | TK-10 renal -95.5% | ACHN renal -99.5% | CAKI-1 renal -9.02% | A498 renal -62.6% | CCRF-CEM leukemia -13% | MOLT-4 leukemia 1.26%

Cc1c2cnccc2c(C)c2c1c1cc(CO)ccc1n2C
active: HCT-15 colon -10.9% | HT29 colon -16.3% | SNB-75 CNS -45.1% | SNB-19 CNS -22.2% | U251 CNS -38.1% | PC-3 prostate -9.48% | SK-MEL-5 melanoma -96.8% | UACC-62 melanoma -74.7% | LOX IMVI melanoma -63.5% | SK-MEL-28 melanoma -69.5% | SK-MEL-2 melanoma -75.5% | EKVX NSCLC -15.2% | SN12C renal -33.8% | UO-31 renal -32.6% | TK-10 renal -27.7% | ACHN renal -36.4% | CAKI-1 renal -28.3% | A498 renal -67.1% | CCRF-CEM leukemia -7.79% | MOLT-4 leukemia -10.8%

CN(C)c1ccc(C(=S)c2ccc(N(C)C)cc2)cc1
inactive: HCT-15 colon 43% | HT29 colon 30.9% | SNB-75 CNS 78.1% | SNB-19 CNS 72.6% | U251 CNS 62.4% | PC-3 prostate 71.2% | SK-MEL-5 melanoma 30.5% | UACC-62 melanoma 52.2% | LOX IMVI melanoma 69% | SK-MEL-28 melanoma 84.4% | SK-MEL-2 melanoma 58.5% | EKVX NSCLC 98.2% | SN12C renal 75.6% | UO-31 renal 59% | TK-10 renal 82.7% | ACHN renal 93.4% | CAKI-1 renal 87.1% | A498 renal 62.6% | CCRF-CEM leukemia 77.3% | MOLT-4 leukemia 75.5%

O=C1/C(=C/c2cccc(Br)c2)COc2ccc(O)cc21
active: LOX IMVI melanoma -37.1% | SN12C renal 4.81% | CCRF-CEM leukemia 0.865% | MOLT-4 leukemia 6.15%
inactive: HCT-15 colon 21.4% | HT29 colon 15% | SNB-75 CNS 64.4% | SNB-19 CNS 45.1% | U251 CNS 18.3% | PC-3 prostate 51.2% | SK-MEL-5 melanoma 88.3% | UACC-62 melanoma 42.6% | SK-MEL-28 melanoma 98.8% | SK-MEL-2 melanoma 79.2% | EKVX NSCLC 78.4% | UO-31 renal 54.1% | TK-10 renal 93.1% | ACHN renal 54.6% | CAKI-1 renal 63.5% | A498 renal 99.5%

CCCCCCCCn1ccc2cc(NC(=O)CN3CCN(c4cc(C)nc(Cl)n4)CC3)ccc21
inactive: HCT-15 colon 76.3% | HT29 colon 77.3% | SNB-75 CNS 82.9% | SNB-19 CNS 88.9% | U251 CNS 89.5% | PC-3 prostate 61.4% | SK-MEL-5 melanoma 59.3% | UACC-62 melanoma 64.5% | LOX IMVI melanoma 94.2% | SK-MEL-28 melanoma 90.9% | SK-MEL-2 melanoma 109% | EKVX NSCLC 64.4% | SN12C renal 100% | UO-31 renal 63.5% | TK-10 renal 95.1% | ACHN renal 86.3% | CAKI-1 renal 92.6% | A498 renal 97.5% | MOLT-4 leukemia 26.2%
active: CCRF-CEM leukemia -35.7%

CC1=Nc2cnc(Nc3ccc(N4CCCCC4)cc3)nc2Nc2ccccc21
inactive: HCT-15 colon 62.6% | HT29 colon 62.5% | SNB-75 CNS 86.7% | SNB-19 CNS 94.9% | U251 CNS 83.8% | PC-3 prostate 19.6% | SK-MEL-5 melanoma 41.6% | UACC-62 melanoma 55.2% | LOX IMVI melanoma 75.8% | SK-MEL-28 melanoma 84.7% | SK-MEL-2 melanoma 86% | EKVX NSCLC 68.8% | SN12C renal 69.7% | UO-31 renal 49.7% | TK-10 renal 97.3% | ACHN renal 68.1% | CAKI-1 renal 79.3% | A498 renal 55.8% | CCRF-CEM leukemia 31.5% | MOLT-4 leukemia 26.7%
